# Data as given in PubChem BioAssay (NCATS).
# Values joined by “and” are separate entries in the source; they are usually repeats but may differ in a detail not shown here. Identical values can stand only once. Results filed as inconclusive are left out. Where a call stands in place of a potency, no number is given. Active and inactive are the calls of the source. Unless noted, the call rests on the fitted dose curve.
# How the values were obtained:
# [1] = molecular target: Ubiquitin carboxyl-terminal hydrolase 1 (Homo sapiens) (UniProt O94782); test: Inhibitors of USP1/UAF1: Pilot qHTS (AID 504865; active means well fitted inhibition curve with a large enough effect;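 further: rhodamine fluorescence freed from ubiquitin-rhodamine substrate followed over time; top concentration of the series differs between compounds; nearly all actives have a fitted effect of over 35% in size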)
# Summary of the method: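 Deubiquitinase activity followed as kinetic rhodamine fluorescence release from 150 nM Ub-Rho. 1 nM USP1/UAF1 with compound, after 15 min room-temperature preincubation, in HEPES pH 7.8 buffer containing TCEP, EDTA, BSA and Tween-20.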
# [2] = molecular target: Estrogen receptor (Homo sapiens) (UniProt P03372); test: qHTS assay for small molecule antagonists of estrogen receptor alpha signaling (AID 588513; active means well fitted curve in the direction sought with a large enough effect in the signal ratio, with a control signal flat, not every such curve was filed as active; the % refers to the signal ratio)
# Summary of the method: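 Antagonist mode: inhibition of 0.5 nM 17-beta-estradiol-driven beta-lactamase reporter in HEK 293 ER-alpha-UAS-bla cells, 18 h at 37C, CCF4 readout after 2 h at RT. Normalised to estradiol and DMSO; titration fitted to Hill.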
# [3] = molecular target: Estrogen receptor (Homo sapiens) (UniProt P03372); test: qHTS assay for small molecule agonists of estrogen receptor alpha signaling (AID 588514); further: nearly all actives have a fitted effect of over 70% in size
# Summary of the method: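 Read-out: CCF4 fluorescence from a beta-lactamase reporter in ER-alpha-UAS-bla HEK 293 cells after 18 hrs of compound exposure at 37 C. Normalized to 20 nM 17-beta-estradiol (100%) and DMSO (0%).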
# [4] = molecular target: Glucocorticoid receptor (Homo sapiens) (UniProt P04150); test: qHTS assay for small molecule agonists of glucocorticoid receptor signaling (AID 588532; active means well fitted curve in the direction sought with a large enough effect in the signal ratio, with a control signal flat; the % refers to the signal ratio); conditions: HeLa MMTV-bla, beta-lactamase ratio, agonist, 18 h; stronger effect = higher value; percent of dexamethasone control, DMSO zero
# Summary of the method: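 Stimulation of a glucocorticoid response element-driven beta-lactamase gene was measured in HeLa cells. Responses were scaled between DMSO basal and 0.1 uM dexamethasone, then fitted for half-maximal stimulation.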
# [5] = molecular target: Glucocorticoid receptor (Homo sapiens) (UniProt P04150); test: qHTS assay for small molecule antagonists of glucocorticoid receptor signaling (AID 588533; active means well fitted inhibition curve with a large enough effect in the signal ratio, with a control signal flat, not every such curve was filed as active; the % refers to the signal ratio;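 further: cells stimulated with 2 nM dexamethasone as agonist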)
# Summary of the method: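 Antagonist-mode qHTS: compound titrations added to GRE-bla HeLa cells, then dexamethasone 2 nM final; 18 h, 37 C. CCF4 FRET fluorescence normalized to dexamethasone and DMSO; IC50 from Hill fit.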
# [6] = qHTS assay for small molecule antagonists of peroxisome proliferator-activated receptor delta signaling (AID 588535; active means well fitted inhibition curve with a large enough effect in the signal ratio, with a control signal flat, not every such curve was filed as active; the % refers to the signal ratio;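 on max response: cells co-treated with a PPAR-delta agonist as stimulator during compound exposure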); conditions: HEK293T PPARd-UAS-bla, beta-lactamase FRET ratio, 18 h; 460 nm channel
# Summary of the method: (§1)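 Compounds tested in titration on PPAR-delta-UAS-bla HEK293T cells grown in charcoal/dextran-stripped serum (2%); beta-lactamase activity read via CCF4 emission at 460 and 530 nm.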
# [7] = molecular target: Peroxisome proliferator-activated receptor delta (Homo sapiens) (UniProt Q03181); test: as above
# Summary of the method: as §1
# [8] = molecular target: Vitamin D3 receptor (Homo sapiens) (UniProt P11473); test: qHTS assay for small molecule agonists of vitamin D receptor signaling (AID 588543)
# Summary of the method: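 Agonist-mode beta-lactamase reporter: HEK293T VDR-UAS-bla cells in charcoal-stripped 2% FBS, compound series 16 h 37 C, CCF4 2 h RT. EC50 from Hill fit, scaled against DMSO and 50 nM calcitriol control.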
# [9] = qHTS assay for small molecule agonists of retinoid X receptor alpha signaling (AID 588544); conditions: HEK293T RXRa-UAS-bla, beta-lactamase reporter, 18 h; 530 nm emission
# [10] = molecular target: Peroxisome proliferator-activated receptor gamma (Homo sapiens) (UniProt P37231); test: qHTS assay for small molecule agonists of peroxisome proliferator-activated receptor gamma signaling (AID 588536; active means well fitted curve in the direction sought with a large enough effect in the signal ratio, with a control signal flat, not every such curve was filed as active; the % refers to the signal ratio)
# Summary of the method: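 This is an agonist-mode beta-lactamase reporter assay in HEK293 PPAR-gamma-UAS-bla cells with 1% charcoal/dextran FBS. Compound titrations ran 16 h at 37 C before CCF4 detection. EC50 and efficacy are Hill fits scaled to 2 uM rosiglitazone (100%) and DMSO basal.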
# [11] = molecular target: Peroxisome proliferator-activated receptor gamma (Homo sapiens) (UniProt P37231); test: qHTS assay for small molecule antagonists of peroxisome proliferator-activated receptor gamma signaling (AID 588537; active means well fitted inhibition curve with a large enough effect in the signal ratio, with a control signal flat, not every such curve was filed as active; the % refers to the signal ratio;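 further: reporter cells co-stimulated with 50 nM rosiglitazone agonist during compound treatment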)
# Summary of the method: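 HEK293 cells, PPAR-gamma-UAS-bla, 3000/well. Pre-incubation 6-6.5 h, 37 C. Compound titration with rosiglitazone 50 nM final, 16 h. CCF4 dye, 2 h RT, dual-emission fluorescence.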
# [12] = molecular target: Androgen receptor (Homo sapiens) (UniProt P10275); test: qHTS assay for small molecule agonists of androgen receptor signaling (AID 588515; active means well fitted curve in the direction sought with a large enough effect in the signal ratio, with a control signal flat; the % refers to the signal ratio); conditions: AR-UAS-bla HEK293, beta-lactamase ratio, agonist 16 h; stronger effect = higher value
# Summary of the method: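 Stimulation of an AR-responsive β-lactamase reporter in GripTite HEK293 cells was measured after 16 h compound exposure at 37 °C, via CCF4 fluorescence after 2 h RT. EC50 from Hill fits, normalized to R1881 at 30 nM.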
# [13] = molecular target: Bile acid receptor (Homo sapiens) (UniProt Q96RI1); test: qHTS assay for small molecule antagonists of farnesoid X receptor signaling (AID 588526)
# Summary of the method: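 Concentration-response titrations were fitted to the Hill equation for half-maximal inhibition and maximal response, with data normalised to 50 uM chenodeoxycholic acid and DMSO control wells. Cells: FXR-UAS-bla HEK293T, dialyzed FBS.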
# [14] = molecular target: DNA dC->dU-editing enzyme APOBEC-3G (Homo sapiens) (UniProt Q9HC16); test: qHTS for inhibitors of Vif-A3G interactions: Validation (AID 588379; active means well fitted inhibition curve with a large enough effect)
# Summary of the method: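 Yellow fluorescence (Ex 488, Em 500-530) of Vif-coexpressing HeLa A3G-eYFP cells, scanned by Acumen cytometer, reports blocked A3G degradation. Cells plated at 700/well overnight at 37 deg C before compound addition, then a further overnight compound incubation at 37 deg C.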
# Chain of Peroxisome proliferator-activated receptor delta (Homo sapiens) (Q03181 whole entry, looked up): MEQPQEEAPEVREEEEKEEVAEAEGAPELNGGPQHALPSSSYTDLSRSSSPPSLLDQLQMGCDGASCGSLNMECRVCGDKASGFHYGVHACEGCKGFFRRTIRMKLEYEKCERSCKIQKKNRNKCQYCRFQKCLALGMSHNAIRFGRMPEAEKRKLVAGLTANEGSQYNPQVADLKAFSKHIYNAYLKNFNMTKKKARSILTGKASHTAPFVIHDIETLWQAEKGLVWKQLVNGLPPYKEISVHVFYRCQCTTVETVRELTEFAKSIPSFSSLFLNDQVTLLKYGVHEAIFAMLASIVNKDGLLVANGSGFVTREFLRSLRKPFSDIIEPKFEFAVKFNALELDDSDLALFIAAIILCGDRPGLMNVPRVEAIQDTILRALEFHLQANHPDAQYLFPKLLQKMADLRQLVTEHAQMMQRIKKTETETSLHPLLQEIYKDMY
# Chain of Estrogen receptor (Homo sapiens) (P03372 whole entry, looked up): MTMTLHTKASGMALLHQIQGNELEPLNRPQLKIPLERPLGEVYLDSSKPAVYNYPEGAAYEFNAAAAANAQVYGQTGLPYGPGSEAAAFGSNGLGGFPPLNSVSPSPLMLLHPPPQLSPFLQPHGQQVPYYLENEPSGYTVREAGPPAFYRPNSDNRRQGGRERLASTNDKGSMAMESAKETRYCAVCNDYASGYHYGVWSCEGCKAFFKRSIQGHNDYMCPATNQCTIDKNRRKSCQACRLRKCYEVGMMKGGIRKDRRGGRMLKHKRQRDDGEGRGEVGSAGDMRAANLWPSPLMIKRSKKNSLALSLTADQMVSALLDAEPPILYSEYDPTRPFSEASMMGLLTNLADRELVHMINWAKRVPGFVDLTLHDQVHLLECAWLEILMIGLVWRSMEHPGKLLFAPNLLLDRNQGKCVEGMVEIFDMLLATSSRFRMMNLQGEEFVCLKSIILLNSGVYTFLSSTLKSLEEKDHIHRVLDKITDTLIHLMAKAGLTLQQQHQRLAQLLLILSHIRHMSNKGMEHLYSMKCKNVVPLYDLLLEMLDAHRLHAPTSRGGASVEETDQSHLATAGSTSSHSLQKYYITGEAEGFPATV
# Chain of Ubiquitin carboxyl-terminal hydrolase 1 (Homo sapiens) (O94782 whole entry, looked up): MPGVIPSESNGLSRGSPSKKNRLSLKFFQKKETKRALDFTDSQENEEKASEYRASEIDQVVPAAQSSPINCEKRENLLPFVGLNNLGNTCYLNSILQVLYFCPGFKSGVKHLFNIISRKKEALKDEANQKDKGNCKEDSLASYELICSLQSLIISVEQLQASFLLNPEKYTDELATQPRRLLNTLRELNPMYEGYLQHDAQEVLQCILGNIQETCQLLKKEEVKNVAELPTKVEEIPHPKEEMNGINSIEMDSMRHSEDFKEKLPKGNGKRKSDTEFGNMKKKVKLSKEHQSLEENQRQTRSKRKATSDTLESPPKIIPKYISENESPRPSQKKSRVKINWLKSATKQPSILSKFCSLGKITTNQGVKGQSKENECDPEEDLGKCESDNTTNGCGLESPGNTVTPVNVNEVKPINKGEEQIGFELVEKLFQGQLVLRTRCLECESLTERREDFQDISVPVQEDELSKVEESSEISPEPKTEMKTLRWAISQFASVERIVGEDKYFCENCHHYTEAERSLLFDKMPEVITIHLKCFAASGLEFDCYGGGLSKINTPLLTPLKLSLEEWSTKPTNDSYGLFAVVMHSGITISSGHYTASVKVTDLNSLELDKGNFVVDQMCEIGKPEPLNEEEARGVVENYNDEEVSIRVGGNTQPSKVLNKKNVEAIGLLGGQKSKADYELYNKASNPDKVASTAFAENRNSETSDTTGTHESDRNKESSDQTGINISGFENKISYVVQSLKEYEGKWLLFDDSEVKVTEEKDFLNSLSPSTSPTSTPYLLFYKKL
# Chain of Vitamin D3 receptor (Homo sapiens) (P11473 whole entry, looked up): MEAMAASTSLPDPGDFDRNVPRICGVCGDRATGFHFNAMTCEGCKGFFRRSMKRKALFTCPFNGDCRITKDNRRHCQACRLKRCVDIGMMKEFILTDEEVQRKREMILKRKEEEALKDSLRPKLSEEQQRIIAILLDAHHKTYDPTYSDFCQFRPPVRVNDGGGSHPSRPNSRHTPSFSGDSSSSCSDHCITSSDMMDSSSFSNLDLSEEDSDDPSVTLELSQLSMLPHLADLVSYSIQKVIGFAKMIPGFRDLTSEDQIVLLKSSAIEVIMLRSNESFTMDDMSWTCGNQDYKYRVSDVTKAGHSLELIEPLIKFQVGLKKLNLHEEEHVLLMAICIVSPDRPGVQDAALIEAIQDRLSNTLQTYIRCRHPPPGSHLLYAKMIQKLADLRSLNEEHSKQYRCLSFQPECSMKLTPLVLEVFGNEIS
# Chain of Peroxisome proliferator-activated receptor gamma (Homo sapiens) (P37231 whole entry, looked up): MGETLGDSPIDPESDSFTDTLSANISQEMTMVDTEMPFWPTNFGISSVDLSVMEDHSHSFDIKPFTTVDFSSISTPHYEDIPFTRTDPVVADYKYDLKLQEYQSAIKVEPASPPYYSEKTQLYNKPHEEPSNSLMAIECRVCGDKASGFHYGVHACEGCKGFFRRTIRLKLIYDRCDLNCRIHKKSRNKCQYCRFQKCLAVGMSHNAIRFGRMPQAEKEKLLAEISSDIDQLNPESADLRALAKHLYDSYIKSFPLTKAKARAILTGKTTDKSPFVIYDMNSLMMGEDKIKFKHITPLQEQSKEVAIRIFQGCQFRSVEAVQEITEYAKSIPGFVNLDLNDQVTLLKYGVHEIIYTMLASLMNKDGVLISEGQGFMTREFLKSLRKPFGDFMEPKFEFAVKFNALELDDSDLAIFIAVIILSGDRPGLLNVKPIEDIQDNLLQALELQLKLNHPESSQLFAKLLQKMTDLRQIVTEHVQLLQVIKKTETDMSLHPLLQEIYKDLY
# Chain of Glucocorticoid receptor (Homo sapiens) (P04150 whole entry, looked up): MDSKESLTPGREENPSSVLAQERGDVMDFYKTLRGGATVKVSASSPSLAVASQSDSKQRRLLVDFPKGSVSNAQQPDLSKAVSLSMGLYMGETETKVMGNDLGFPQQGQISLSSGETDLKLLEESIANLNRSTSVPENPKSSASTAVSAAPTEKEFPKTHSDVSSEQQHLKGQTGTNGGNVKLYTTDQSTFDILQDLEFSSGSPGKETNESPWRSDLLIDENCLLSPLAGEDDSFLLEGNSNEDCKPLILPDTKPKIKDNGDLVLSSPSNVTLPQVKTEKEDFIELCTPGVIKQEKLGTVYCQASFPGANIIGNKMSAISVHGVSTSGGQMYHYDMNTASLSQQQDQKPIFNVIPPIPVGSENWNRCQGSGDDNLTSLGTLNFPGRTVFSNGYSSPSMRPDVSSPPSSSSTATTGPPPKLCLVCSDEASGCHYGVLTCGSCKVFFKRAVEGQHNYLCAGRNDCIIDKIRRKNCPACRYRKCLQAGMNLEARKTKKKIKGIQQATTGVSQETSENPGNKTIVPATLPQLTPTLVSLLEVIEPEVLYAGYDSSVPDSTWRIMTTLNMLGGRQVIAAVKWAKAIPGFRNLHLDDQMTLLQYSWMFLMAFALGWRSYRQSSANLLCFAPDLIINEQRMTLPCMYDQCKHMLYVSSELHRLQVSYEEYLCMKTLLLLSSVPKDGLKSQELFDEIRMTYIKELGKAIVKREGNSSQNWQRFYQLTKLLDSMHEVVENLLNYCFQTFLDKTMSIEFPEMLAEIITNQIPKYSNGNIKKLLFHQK
# Chain of Androgen receptor (Homo sapiens) (P10275 whole entry, looked up): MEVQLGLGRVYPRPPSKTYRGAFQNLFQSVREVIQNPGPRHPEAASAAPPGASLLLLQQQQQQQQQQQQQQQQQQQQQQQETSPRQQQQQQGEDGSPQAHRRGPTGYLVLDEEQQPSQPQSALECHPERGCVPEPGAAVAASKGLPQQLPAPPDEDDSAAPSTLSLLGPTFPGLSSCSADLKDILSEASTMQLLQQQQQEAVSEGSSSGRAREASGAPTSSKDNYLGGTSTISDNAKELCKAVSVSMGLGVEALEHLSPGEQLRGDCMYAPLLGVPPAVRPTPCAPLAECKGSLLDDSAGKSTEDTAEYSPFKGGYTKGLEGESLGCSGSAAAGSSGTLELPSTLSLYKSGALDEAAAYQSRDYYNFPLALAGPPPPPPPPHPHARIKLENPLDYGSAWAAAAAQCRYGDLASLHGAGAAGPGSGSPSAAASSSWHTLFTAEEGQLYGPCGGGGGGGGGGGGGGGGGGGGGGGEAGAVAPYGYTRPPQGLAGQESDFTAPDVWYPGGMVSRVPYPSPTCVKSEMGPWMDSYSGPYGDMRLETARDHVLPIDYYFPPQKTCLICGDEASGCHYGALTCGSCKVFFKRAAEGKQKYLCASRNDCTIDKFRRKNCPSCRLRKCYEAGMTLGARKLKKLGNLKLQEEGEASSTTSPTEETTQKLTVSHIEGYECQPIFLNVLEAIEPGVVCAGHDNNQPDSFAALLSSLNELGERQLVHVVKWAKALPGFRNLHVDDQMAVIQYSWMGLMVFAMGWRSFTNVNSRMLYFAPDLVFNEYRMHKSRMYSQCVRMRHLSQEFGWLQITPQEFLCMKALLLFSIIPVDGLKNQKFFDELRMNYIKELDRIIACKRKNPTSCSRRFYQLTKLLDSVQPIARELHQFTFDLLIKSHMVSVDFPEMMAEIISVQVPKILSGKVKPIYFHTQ
# Chain of Bile acid receptor (Homo sapiens) (Q96RI1 whole entry, looked up): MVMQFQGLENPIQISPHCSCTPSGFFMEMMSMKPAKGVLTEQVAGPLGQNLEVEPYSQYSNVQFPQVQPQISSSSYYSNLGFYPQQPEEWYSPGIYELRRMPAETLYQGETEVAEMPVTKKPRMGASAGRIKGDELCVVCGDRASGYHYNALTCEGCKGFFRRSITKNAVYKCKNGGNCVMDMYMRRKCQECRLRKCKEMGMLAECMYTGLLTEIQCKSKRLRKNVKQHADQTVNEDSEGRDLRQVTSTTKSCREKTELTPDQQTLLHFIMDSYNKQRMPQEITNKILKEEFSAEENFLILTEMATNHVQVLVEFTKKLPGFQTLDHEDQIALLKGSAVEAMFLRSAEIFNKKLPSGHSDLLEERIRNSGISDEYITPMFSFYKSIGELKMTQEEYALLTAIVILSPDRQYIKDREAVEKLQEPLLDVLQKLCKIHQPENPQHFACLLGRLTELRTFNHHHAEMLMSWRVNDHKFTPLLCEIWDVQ
compound,measurement,setting,value
CCc1nc(N)nc(N)c1-c1ccc(Cl)cc1,Potency,[1],inactive
same,outcome,[2],inactive
same,outcome,[3],inactive
same,activation,[4],6.7% (inactive) and -0.85% (inactive)
same,outcome,[5],inactive
same,max response,[6],-4.91%
same,outcome,[7],inactive
same,outcome,[8],inactive
same,max response,[9],19.5% and 21%
CCCc1cc(=O)[nH]c(=S)[nH]1,Potency,[1],inactive
same,outcome,[2],inactive
same,outcome,[3],inactive
same,max response,[6],15.2% and -59%
same,outcome,[7],inactive
same,outcome,[10],inactive
same,Potency,[11],inactive
same,max response,[9],3.33% and 11.8%
c1ccc2[nH]c(-c3cscn3)nc2c1,Potency,[1],inactive
same,outcome,[2],inactive
same,outcome,[3],inactive
same,activation,[12],7.31% (inactive) and -15.4% (inactive)
same,outcome,[13],inactive
same,activation,[4],-3.88% (inactive) and -4.87% (inactive)
same,outcome,[5],inactive
same,max response,[6],-13.4%
same,outcome,[7],inactive
same,outcome,[10],inactive
same,Potency,[11],inactive
same,outcome,[8],inactive
same,max response,[9],8.2% and -19.9%
Cc1cc2c(s1)Nc1ccccc1N=C2N1CCN(C)CC1,Potency,[1],inactive
CCOC(=O)C1=C(O)C(=O)N(Cc2ccccc2)C1,outcome,[14],inactive
